# According to PubChem BioAssay:
# Entries with a potency or affinity are not part of this list. Values without a mark were called inactive.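 The calls were made as follows: active = signal drop whose fitted half-maximal concentration is at most twice the top valid dose, in every test run; inconclusive = mixed calls across runs, poor fit, or flat 30 to 70% inhibition; inactive = wrong direction, flat within 30%, or potency beyond limit.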
# Test: RMG-1 ovarian cancer cell viability loss – cherry-pick, dose response (AID 687029);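 also: cells exposed to compound for 96 hours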
# Conditions: RMG-1 viability, CellTiterGlo ATP luminescence, 96 h; series mostly up to 35 µM; activity change, negative = inhibition: at the top concentration
row,Structure (SMILES),"activity change, negative = inhibition"
1,CCCCn1cnc2c(c(-c3ccccc3)c(-c3ccccc3)n2Cc2ccco2)c1=N,26%
2,O=C(N/N=C/c1ccc(O)cc1)c1[nH]c2ccc(Br)cc2c1-c1ccccc1,36.3%
3,COC(=O)[C@@H]1Cc2c([nH]c3ccccc23)C(C)(C)N1C(=O)CCl,17.6%
4,O=C(CCl)N=c1sccn1Cc1ccccc1Cl,-0.668%
5,COc1cccc(/C=N/NC(=O)c2ccc(N3CCCC3=O)cc2)c1,14.4%
6,Cc1ccc(S(=O)(=O)c2nc(S(=O)(=O)c3ccccc3)sc2N2CCN(C)CC2)cc1,45.3%
7,C[C@H]1CCCCO[C@@H](CN(C)Cc2ccc(C(F)(F)F)cc2)[C@@H](C)CN([C@@H](C)CO)C(=O)c2cc(NS(=O)(=O)c3ccc(Cl)cc3)ccc2O1,5.21%
8,N#Cc1ccc(NC(=O)COC(=O)C2CCC2)cc1,24.3%
9,O=C(Nc1ccc(F)cc1)c1nc(S(=O)(=O)Cc2ccccc2)ncc1Cl,9.93%
10,CC(C)=CCC/C(C)=C/CNC(=O)C[C@H]1C[C@H](C(=O)N2CCOCC2)[C@@]2(C)c3[nH]c4ccc(Cl)cc4c3CCN2C1=O,30.9%
11,Cc1ccc(C)c(N2CCN(C(=O)CCCCCn3c(=S)[nH]c4ccc(N5CCOCC5)cc4c3=O)CC2)c1,21.7%
12,COc1ccc(-c2ccc3c(c2)[C@H]2[C@H](CCN2S(=O)(=O)c2ccc(OC)cc2)[C@H](CO)N3C)cc1,19.1% [at 30 µM]
13,COc1ccc(C#Cc2ccc([C@@H]3[C@H](CO)N4CCCCN(C(=O)Nc5cccc(F)c5)C[C@@H]34)cc2)cc1,10.2%
14,Oc1ccc(C[C@H]2CNC(=S)N2CC2CCCN2C[C@H](Cc2ccccc2)N2C[C@H](Cc3ccc(O)cc3)N(CCc3ccccc3)C2=S)cc1 (stereo partly specified),18.5%
15,Oc1ccc(/C=N\Nc2cc(N3CCOCC3)nc(N3CCOCC3)n2)c(O)c1,22.4%
16,O=C(Nc1ccc(Cl)cc1)Nc1ccc(N2CCCC2)c(S(=O)(=O)Nc2ccccc2Cl)c1,17.9%
17,C[C@H](CO)N1C[C@H](C)[C@@H](CN(C)Cc2ccncc2)Oc2ccc(NC(=O)Nc3ccc(C(F)(F)F)cc3)cc2CC1=O,20.4%
18,O=C(C[C@@H]1C[C@H]2c3cc(NS(=O)(=O)c4ccc(F)cc4)ccc3O[C@H]2[C@@H](CO)O1)NCc1ccc(Oc2ccccc2)cc1,23.7%

row,Structure (SMILES),"activity change, negative = inhibition"
1,FC(F)(F)c1nnc2c(Sc3ccc(Cl)cc3)nc3ccccc3n12,33.8%
2,C[C@@H]1CCCCO[C@@H](CN(C)Cc2ccc3c(c2)OCO3)[C@H](C)CN([C@@H](C)CO)C(=O)c2cc(NC(=O)Nc3ccc(C(F)(F)F)cc3)ccc2O1,15.1%
3,CN(C)N=Nc1nc[nH]c1C(N)=O,27.5%
4,COC(C(=O)C(O)C(C)O)C1Cc2cc3cc(OC4CC(OC5CC(O)C(O)C(C)O5)C(O)C(C)O4)c(C)c(O)c3c(O)c2C(=O)C1OC1CC(OC2CC(OC3CC(O)C(OC)C(C)O3)C(O)C(C)O2)C(O)C(C)O1 (stereo unspecified),25.9%
5,O=C(NCC1CCCO1)C(=Cc1cccc([N+](=O)[O-])c1)C(=O)NCC1CCCO1 (stereo unspecified),6.14%
6,Cc1ccc(S(=O)(=O)CCC(=O)c2ccc(O)cc2O)cc1,5.25%
7,O=C(Nc1nc(-c2cccs2)c(-c2cccs2)s1)C1(c2ccccc2)CC1,15.6%
8,Cc1cccc(NC(=O)CC23CC4CC(C2)CC(n2nnc(C)n2)(C4)C3)c1,7.63%
9,Cc1ccc(S(=O)(=O)Nc2ccc3c(c2)C(=O)N([C@H](C)CO)C[C@H](C)[C@@H](CN(C)S(=O)(=O)c2ccc(C)cc2)OCCCC[C@H](C)O3)cc1,26.2%
10,CCCCNC(=O)C(Sc1ccccc1)c1ccccc1 (stereo unspecified),24.8%
11,O=C1/C(=C\c2ccc(Cl)c(Cl)c2)CN(C(=O)CCN2CCOCC2)C/C1=C/c1ccc(Cl)c(Cl)c1,12.5%
12,COc1cccc(N(C(=O)c2ccco2)c2nc(-c3sc(NC(=O)c4ccco4)nc3C)cs2)c1,17.9%
13,C[C@H](CO)N1C[C@H](C)[C@H](CN(C)S(=O)(=O)c2cccc(F)c2)OCc2ccccc2-c2c(n(C)c3ccccc23)C1=O,22.8%
14,CCOC(=O)Nc1ccc2c(c1)N(C(=O)CCCl)c1ccccc1[S@]2=O,24.1%
15,COc1ccc(NC(=O)C(Sc2nnc(-c3ccncc3)n2-c2ccccc2C)c2ccccc2)cc1Cl (stereo unspecified),29.8%
16,CC(C)c1ccc(/C=C(\c2nc3ccccc3[nH]2)S(=O)(=O)c2ccccc2)cc1,10.7%
17,Cn1nnnc1Sc1ncnc2scc(-c3cccc(C(F)(F)F)c3)c12,31.9%
18,O=C(CC1SC(=Nc2cccc3ccccc23)N(Cc2ccccn2)C1=O)Nc1ccccc1Br (stereo unspecified),16.8%
